From the supplement of paper PMC3334620
The full ranking holds about 33,000 sequences; the median of “E-score (-0.5 to 0.5)” is about -0.01, and the highest 2% start at about 0.26. The list comes from a sample in which the highest values are over-represented; it also holds similar and randomly drawn sequences.

Target: Ste12 (UniProt P13574)
Test: PBM E-score (8-mer binding enrichment) (E-score (-0.5 to 0.5)); higher = stronger / more preferred TF binding
Conditions: protein concentration: 200 nM; construct: GST-DNA-binding domain
Method: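 Universal 'all 10-mer' protein binding microarrays (Agilent AMADID 015681) probed with GST-tagged S. cerevisiae TFs (full-length or DBD) made by in vitro transcription/translation (PURExpress), about 100-200 nM. Bound TF was detected with fluorescent anti-GST. Each ungapped 8-mer (which stands for itself and its reverse complement) is scored by the PBM enrichment score (E-score), a modified Wilcoxon-Mann-Whitney statistic from -0.5 to +0.5, computed with the Universal PBM Analysis Suite. Scale: above 0.35 generally sequence-specific binding.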

Chain of UniProt P13574 (P13574 whole entry): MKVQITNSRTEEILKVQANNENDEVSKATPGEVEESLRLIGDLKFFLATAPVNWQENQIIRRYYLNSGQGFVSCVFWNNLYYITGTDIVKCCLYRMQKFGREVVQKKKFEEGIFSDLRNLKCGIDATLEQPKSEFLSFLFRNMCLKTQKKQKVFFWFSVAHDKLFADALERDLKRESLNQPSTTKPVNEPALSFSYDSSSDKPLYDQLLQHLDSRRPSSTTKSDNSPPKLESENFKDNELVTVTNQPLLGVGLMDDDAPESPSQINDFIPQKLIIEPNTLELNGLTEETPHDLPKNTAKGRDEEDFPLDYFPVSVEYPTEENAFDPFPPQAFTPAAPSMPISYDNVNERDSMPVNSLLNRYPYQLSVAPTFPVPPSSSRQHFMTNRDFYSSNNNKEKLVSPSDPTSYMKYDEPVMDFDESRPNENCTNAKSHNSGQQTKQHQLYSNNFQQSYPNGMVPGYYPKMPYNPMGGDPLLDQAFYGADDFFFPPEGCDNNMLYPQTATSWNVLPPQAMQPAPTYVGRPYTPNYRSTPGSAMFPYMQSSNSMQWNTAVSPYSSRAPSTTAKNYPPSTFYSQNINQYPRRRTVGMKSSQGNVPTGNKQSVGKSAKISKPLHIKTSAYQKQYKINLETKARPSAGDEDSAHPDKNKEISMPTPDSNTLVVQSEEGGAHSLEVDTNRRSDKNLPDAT

Sequence | PBM E-score
CTCGTTTA | 0.0722
AATATTAA | 0.327
AAAACTCG | 0.125
CGAAGACG | -0.13
CAGTTTCG | 0.181
ATACGGCG | 0.15
GAATTTAA | 0.0395
GGCAAAAC | 0.133
AAACATAA | 0.306
CCGTCGCA | 0.176
AAAACACG | 0.304
CAAACTAC | 0.0311
GTCCAAAC | 0.0248
ATACGATC | 0.157
ACCGCTCA | -0.0178
ATTTAAAG | 0.275
CGCCCCAC | 0.272
ATTGTGTA | 0.274
CTGGGCAA | -0.0128
AGTGCGGA | 0.0511
AACTTATC | 0.0734
AAACAGTT | 0.245
CACCACTC | -0.164
AAAACGAC | 0.0623
AAATAATT | 0.294

Sequence | PBM E-score
AAGGCGGC | -0.0929
ACGGAGTG | -0.043
CTTTCAGA | 0.211
CCTTTTCA | -0.0167
TTCTAAAA | 0.292
CCGGCTCC | -0.0246
ATCGAGTA | -0.0649
CCTTAAAA | 0.162
AACACGAC | -0.104
ACGATTGA | 0.158
TTCTCAAA | 0.291
AACACTCG | 0.0544
ACACAAAT | 0.108
GAAAAAGA | 0.241
AGTATATA | 0.295
ATTAATCC | 0.0655
GGATTGCA | 0.117
CCTTTTAC | 0.178
ACAACTTA | 0.053
TTTCAAAA | 0.343
CCGGCTAC | 0.0776
ACCGTTAC | -0.0206
GGGTGAAA | 0.315
AAGAAATC | -0.0981
CCGCTAAG | 0.109

Sequence | PBM E-score
CAAAACGC | 0.229
GCTGAAAC | 0.485
GCTTGAAA | 0.198
GCAAACAA | 0.146
AGCTTGAA | -0.0125
CAATGATA | 0.074
CTAGTACA | 0.0611
TCGGTACA | 0.0794
CGAGGTAC | -0.0522
ACTGCAAT | 0.109
TGATCAAA | 0.156
CGTTTTAG | 0.215
AAAGCGCC | -0.0182
AACAGCAG | 0.0314
AAAAACAA | 0.251
CCAACGCG | -0.107
CCCACCCG | 0.358
CTCCCCTC | 0.28
CTTCTGCC | -0.122
AACGCTTA | -0.0484
CCTCGTTA | 0.049
GAAACGTA | 0.325
AGTAATAG | 0.0705
TCATTACA | 0.18
TGTTTTAA | 0.364

Sequence | PBM E-score
AGGCTCGG | -0.112
CCCGAAAC | 0.303
CACAATAG | 0.227
CAACAGTG | 0.104
CGCAAACA | 0.053
AGGAAACG | -0.105
ATGAGAGC | -0.126
ATCAAGCA | 0.0192
ATCTGAAA | 0.364
ACATCTTG | -0.151
GATTTTAA | 0.201
CGTTACAC | 0.122
GCGTAACA | -0.0008
CCATTTTA | 0.267
CAAATATA | 0.0746
GAAACAAC | 0.334
GCCTATCC | -0.214
AATGATAA | 0.263
CAAACATG | 0.179
GTGAAAAC | 0.0815
CAAACCTC | -0.105
CTACAAAA | 0.228
GCATGAAA | 0.318
ATGAGACA | 0.338
ACGAAACT | 0.127

Sequence | PBM E-score
ATGGACGG | -0.00997
AATCGACA | 0.248
GCCGCCCC | 0.307
GTAACAAA | 0.312
ACAAAAAG | 0.125
CAAAAGAC | 0.0341
TACTTCCA | 0.0198
ATAGTCTC | 0.132
ATTGTTAC | 0.297
CCATTTCG | -0.219
CCTGTTTC | 0.32
TCAGTGCA | 0.0371
AAAAGAAC | 0.126
GGGGGAAA | 0.241
AAAACACT | 0.215
GGGGGGGA | -0.298
CGCTGGCA | 0.00792
AAACCGCC | 0.212
AACCATCT | 0.0768
GCGTAAAA | 0.163
AACGCTAA | -0.0143
ATGTTGTA | -0.00602
ACCAGTTC | 0.0206
GCATCTAC | 0.0977
AACCTTAT | 0.138

Sequence | PBM E-score
CAAAAAGA | 0.178
CCTATTCC | 0.0843
CAAACGAA | 0.101
TATGGACA | -0.00254
AATTTAAC | 0.208
CAGGGTTC | -0.0459
CTTATGAA | 0.204
GGCGGGAA | 0.00719
CAACGATA | 0.0594
AAGAATGA | 0.209
GATAAAAA | 0.277
ACCACCCC | 0.0858
CGCTCTTC | 0.00173
ATATGAAA | 0.346
TGGTGACA | 0.048
CCTGTTAC | 0.151
CGTAACAG | 0.205
ACCCACCT | 0.0687
ACAATGGC | 0.0105
AATGGGAT | -0.185
GTTTAAAC | 0.214
CGTTTCGA | 0.195
CCCGCACA | 0.023
CAACCGCG | 0.0561
GGAGGGCA | 0.0377

Sequence | PBM E-score
GTTTAAAA | 0.3
GATTTCAA | 0.159
TTCACCAA | 0.0895
AAACCCGA | 0.336
GAACGGTA | -0.17
GTGTAACA | 0.319
ATAAAACA | 0.368
TGTTTCAA | 0.484
TTTAAAAA | 0.184
CCGCAGCG | -0.033
GAACCCAA | -0.0682
GGGTTTAA | 0.215
ATTTGTTA | 0.274
ACTCTGAA | 0.177
AAGTGAAA | 0.291
GTGATACA | 0.195
TAGATCGA | 0.0552
CAAAATTG | 0.0598
ATAATTAC | 0.131
ATATTAAT | 0.298
TATTGGAA | -0.00217
GCCCCACA | 0.101
ACATCGAA | 0.0463
ATATTTCA | 0.139
GTTCAAAA | 0.107

Sequence | PBM E-score
GTTTACGA | 0.0472
ACAAAATC | 0.291
AAAATTAA | 0.134
ATAAAAAT | 0.241
TCCGACGA | -0.109
ATGAATGG | 0.33
CGTGGAAA | 0.19
ATCTAAAA | 0.285
ATACAAAA | 0.209
TGGGCCAA | -0.177
GAGTTTGA | 0.0997
ACGATCGA | -0.106
AGCTGAAC | -0.288
CCGGTTTA | -0.00824
AGGGCGGG | 0.296
GCCAACTA | -0.196
ACTACCTA | -0.242
GATTTCGC | 0.2
GTGTAAGA | 0.058
GTGCGCAA | -0.0274
ACGTGAAT | 0.0319
AGAACAAT | 0.247
ATTGGGAA | 0.0116
CGAAGAAA | 0.195
AAACACTT | 0.12

Sequence | PBM E-score
ATATTGAT | 0.248
GTATCAGA | 0.119
TAAACATA | 0.218
ATCGCACA | 0.0146
CAGACTTC | -0.0901
GTAAAACA | 0.323
GACCTCAC | -0.15
AGGATTGC | -0.025
CTGAAAAA | 0.0763
ATGTTTGC | 0.0377
ACACTTCC | -0.0741
AAAGTCAA | 0.189
GCAAAGCA | -0.148
AGGTGGGA | -0.049
AAATTTGC | 0.0182
ATAGTTTA | 0.0232
GCGGGGTA | 0.143
AAAAATAT | 0.339
ACGTAAAG | 0.0191
CAGGTTTA | 0.0837
AGCCTTAT | 0.0824
AGTTTCCG | 0.148
AAAGTGCG | 0.0163
GCTAGACA | -0.118
TAGATGAA | 0.279

Sequence | PBM E-score
AAACAACG | 0.0956
CACATAAG | 0.044
CGCGGCGA | 0.126
ACGAAACC | 0.242
GCCTAAAA | -0.0428
GCAATATA | 0.149
AGAAAAGA | 0.297
AATGAAAT | 0.231
ACGTAGCG | -0.0127
AAAATTAC | 0.188
AAACGCGT | 0.255
TAACGATA | 0.138
AAGTAAAG | -0.0589
TCAGTCAA | -0.0289
AATATATT | 0.326
TATAAATA | 0.228
CTTTTTAA | 0.104
AGGGTGGG | 0.35
CAACTTAA | 0.0143
AATGATAC | 0.278
CGGTTTAA | 0.00247
AGGAAACA | 0.19
AATCTCAT | 0.165
AACATAAA | 0.249
TCTTACAA | 0.0356

Sequence | PBM E-score
GCGCCCCA | 0.056
ACCGCCCT | -0.00709
CATATATA | 0.283
TTACAAAA | 0.301
ATTAAAAG | 0.137
AATATCAG | 0.0475
GGAAACAA | 0.13
GAAAAGCA | 0.0143
TCTTCTCA | 0.019
ACCCCTCC | 0.229
ATGTAAAA | 0.349
CCGTTTCA | 0.46
TGATGAAA | 0.258
TATTAAAA | 0.341
GAGGGGAA | 0.0394
ATGATAAA | 0.209
AATACGCA | 0.0688
CGAAACAA | 0.349
ACTATAAC | -0.0368
TCGTCTCA | 0.134
TAAAACGA | 0.134
CTATTTTA | 0.232
GGTTTAAA | 0.211
GGCTTTAA | 0.0191
ACTACTCA | -0.0467

Sequence | PBM E-score
AGAAAACG | 0.0569
GTTGCGAA | 0.093
GCCGAAAC | 0.178
ATAAAAGG | 0.0863
TACTTCAA | 0.0645
GTTTATTA | 0.304
TACTATCA | 0.13
GTGTGAGA | 0.0959
GCAAGGGA | -0.0936
ACCAGTAC | -0.11
ACTCTGCT | -0.0783
ATAGGGCA | -0.109
TATCTTCA | 0.15
TAGAAAAA | 0.0605
AAAAGTAA | 0.287
ATTGAGAC | 0.122
AAACGCGG | 0.264
GATTAAAA | 0.234
GGAAAACA | 0.177
ACGTTTGG | 0.127
CAAACGAC | 0.128
CTTGAACC | -0.0679
GTATTAAC | 0.132
CTCAAGCA | -0.0187
CTTATTTA | 0.171

Sequence | PBM E-score
CTCAACGA | -0.137
ACGAAACG | 0.31
AGCACAAT | -0.16
CACGAAAC | 0.266
ATAATACA | 0.318
CACACCAA | 0.115
CCCGCGGG | 0.0996
ATGAAAAT | 0.166
ACCCGACA | 0.0405
ACCACCCG | -0.106
CCTAGAAA | 0.144
GAGTTTCC | -0.00944
ATAAAACG | 0.37
ATATTTTA | 0.235
ACTAAAAA | 0.203
CAGCTTAC | 0.0225
CCCTAACG | -0.00496
ACCTACCT | 0.0101
AGAAAAAC | 0.146
CTATGAAG | 0.0327
AATTTCCG | 0.211
AGAACAAA | 0.312
AAGGGAGT | -0.232
AACTATTC | 0.264
CTACCAAA | 0.0171

Sequence | PBM E-score
GCCAGGTA | -0.127
GAGGTAAA | 0.334
AGGGCCAC | -0.202
CCGCCCCG | 0.408
GGCAAAAA | 0.346
ACTGGTCT | -0.117
CTGTAACA | 0.268
TTTTAAAA | 0.329
ACAAATTG | 0.177
GTAGATCA | 0.023
AGCCATGC | -0.0768
CTGTTTTA | 0.308
CATGATCA | 0.0535
CGTCGCGC | 0.00057
GCGAGCCA | -0.0412
GTTCAGAA | -0.0378
AGTTGTAA | 0.068
CAATTCTC | 0.00128
ATATGAAC | 0.154
